Out of some 370,000 compounds screened, about 3,700 (1%) were called active. Only a selection was taken, and actives are over-represented in it overall. Unmarked numbers belong to inactive results.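 The calls were made as follows: active = activation above the mean over all tested compounds plus 3 SD (cut at about 0.9% in these data); inactive = the rest.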

The test deals with Nuclear hormone receptor DAF-12 (Strongyloides stercoralis). Nature of the test: ssDAF-12 driven luciferase reporter activation – cell-based, luminescence, HEK293, GRIP1 co-expression, lit1-tk-luc, primary screen (AID 652126).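 Also: 0% = DMSO-only wells and 100% = 3 µM delta7-dafachronic acid wells.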 Conditions: HEK293 ssDAF-12/GRIP1 lit1-tk-luc reporter, at 6.8 µM, stronger effect = higher value, % of 3 µM dafachronic acid response.
Take `Cc1ccccc1NC(=O)COC(=O)c1ccc(Sc2ncn[nH]2)c([N+](=O)[O-])c1`: the activation is -1.78%.

Turning to `O=C1Nc2ccccc2C1=NN=Cc1ccco1`, the activation was 0.04%.

Take `CCOc1cc(C)c(S(=O)(=O)NCc2ccccn2)cc1C`: the activation was 0.98% (active).

With `O=C(O)CC(Cc1ccccc1)C(=O)Nc1ccc([N+](=O)[O-])cc1` (configuration not stated), the activation was -1.24%.

As to `CN(C)c1nc(N)nc(CSc2ccccn2)n1`, the activation was -1.25%.

On to `CN(C)CC(=O)N[C@@H]1C[C@@H]2O[C@H](CO)CC[C@@H]2O[C@@H]1CCc1ccc(C#Cc2ccccc2)cc1`, for which the activation is -1.63%.

In the case of `Cc1c(C)c(C)c(S(=O)(=O)NCCc2ccccn2)c(C)c1C`, the activation is 0.14%.

Regarding `O=C(Cn1c(-c2ccc(Cl)cc2)noc1=O)N1CCN(c2ccccc2F)CC1`, the activation is -0.84%.

For `O=S(=O)(NC1CCCCC1)c1ccc(F)c2ccccc12`, the activation was -1.61%.

For the molecule `N#Cc1ccc(C2N=C(c3ccccc3)NO2)cc1` (configuration not stated), the activation is 0.03%.

With `Cc1ccc(-n2c(SCC(=O)Nc3cccc4ccccc34)nnc2-c2ccccn2)cc1`, the activation is -1.66%.

Regarding `Cc1ccc(S(=O)(=O)N2CCN(CC(=O)N/N=C/c3ccc(Br)s3)CC2)cc1`, the activation is -1.5%.

With `NCC(=O)c1cccc2ccc[n+]([O-])c12`, the activation is -0.72%.

`CC(C)(C)NC(=O)C(c1cccnc1)N(C(=O)c1cnco1)c1ccc(C(C)(C)C)cc1` (configuration not stated): the activation is -2.05%.

`Cc1ccsc1/C=N/NC(=O)Cc1cc(=O)[nH][nH]1`: the activation was 1.42% (active).

On to `Cc1cc(NC(=O)CSCC(=O)NC(C)c2ccccc2)no1` (configuration not stated), for which the activation is -1.09%.

`CNc1ccc([N+](=O)[O-])cc1C(=O)O`: the activation is -1.81%.

In the case of `COc1ccc(C(=O)OCC(=O)NCC2CCCO2)cc1[N+](=O)[O-]` (configuration not stated), the activation was -1.82%.

Consider `COc1ccccc1-c1nnc(NC(=O)c2ccc3ncsc3c2)o1`, for which the activation is 0.27%.

As for `Cn1c(SCC(=O)c2ccccc2)ncc(C(=O)Nc2ccc(F)cc2)c1=O`, the activation was -0.84%.

Consider `CCN(CC)S(=O)(=O)c1ccc(NC(=O)c2cccnc2Cl)c(NC(=O)c2cccnc2Cl)c1`, for which the activation was -0.9%.

Take `Cn1ncc2c(NNC(=O)Cc3cccc4ccccc34)ncnc21`: the activation was -1.61%.

In the case of `O=c1onc(-c2c(F)cccc2F)n1-c1ccccc1Cl`, the activation is 1.01% (active).

For `Cc1cc(=O)[nH]c(SCC(=O)Nc2ccc(F)cc2F)n1`, the activation was -1.31%.

Take `Cc1ccccc1CN1CCCCC(NC(=O)Nc2ccccc2F)C1=O` (configuration not stated): the activation was -1.37%.

On to `C[C@H](C(=O)N(C)c1ccccc1)[C@@H](O)c1ccc(Cl)cc1`, for which the activation is -1.24%.

Consider `CC(CCN1CCC(C(O)(c2ccccc2)c2ccccc2)CC1)Oc1ccc(Cl)cc1` (configuration not stated), for which the activation was -0.71%.

With `Cc1ccc(NC(=O)c2cc([N+](=O)[O-])ccc2Cl)c(O)c1`, the activation is 1.5% (active).

Take `CCCCCN1CCCCC(NC(=O)C(C)CCC)C1=O` (configuration not stated): the activation is -1.23%.

For the molecule `CC1CCCCC1NC(=O)c1cc(=O)[nH]c2ccccc12` (configuration not stated), the activation is -0.66%.

For `NS(=O)(=O)c1ccccc1NC(=O)c1c(O)c2ccccc2[nH]c1=O`, the activation is 1.94% (active).

Regarding `O=C(O)c1cccc(S(=O)(=O)N2CC=C(c3ccccc3)CC2)c1`, the activation was -1.29%.

As to `CN(C(N)=NC(=O)/C=C/c1ccccc1)C(C#Cc1ccccc1)Cc1ccccc1` (configuration not stated), the activation is -1.31%.

For the molecule `CN(Cc1c(F)cccc1Cl)C(=O)CNC(=O)c1ccc2c(c1)OCO2`, the activation was -0.2%.

For `NC(=O)Nc1ccccc1C(=O)NCCc1ccccc1`, the activation was 1.06% (active).

As to `CCOC(=O)[C@]12CCCC=C1N(Cc1ccc(OC)cc1)C(=O)[C@@H]2CC(=O)N1CCOCC1`, the activation was -0.73%.

For `O=C1CCC2(CCC(c3ccc(Cl)cc3)CC2)N1CCO` (configuration not stated), the activation is -1.42%.

For the molecule `CCn1c(=O)n2n(c1=O)[C@@]1(C=C3CCCC[C@H]32)N=C(NC(=O)c2ccccc2)N(Cc2ccccc2)[C@H]1Cc1ccccc1`, the activation was -1.66%.

For the molecule `c1ccc(Cc2c(-c3ccco3)nc3c4ccccc4ccn23)cc1`, the activation was 3.52% (active).

Take `O=C(CSc1nc2ccccc2n1Cc1ccccc1)NNC(=S)Nc1ccccc1`: the activation was -1.45%.

Regarding `COc1ccc(N2CCN(CCNS(=O)(=O)c3ccc(Cl)s3)CC2)cc1`, the activation was -0.86%.

With `CC(C)(C)c1cnnn1-c1ccc([N+](=O)[O-])cc1`, the activation was -1.44%.

Take `C=CCN1C(=O)[C@H](CC(=O)N2CCN(C(=O)OCC)CC2)[C@@]2(C(=O)OCC)CCCC=C12`: the activation was -0.45%.

On to `CCCCCCCCNS(=O)(=O)/C=C/c1cc(C)ccc1CNC(=O)OC(C)(C)C`, for which the activation was -2.15%.

As to `O=C(CCl)NC1CCCCN(Cc2cccc(C(F)(F)F)c2)C1=O` (configuration not stated), the activation was -1.24%.

Turning to `COc1ccc(C)cc1S(=O)(=O)NC1CCCCC1`, the activation is -0.84%.

On to `Fc1ccc2nc(COCc3nc4ccc(F)cc4[nH]3)[nH]c2c1`, for which the activation was -1.23%.

Take `Clc1ccc(-n2c(COc3ccccc3)nnc2SCc2nc3ccccc3[nH]2)cc1`: the activation was -1.69%.

In the case of `O=C(CN1C(=O)C2C3C=CC(C3)C2C1=O)Nc1nc(-c2ccccn2)cs1` (configuration not stated), the activation was 0.32%.

With `Cc1sc2nc(SCC(=O)c3ccc(O)c(O)c3)n(Cc3ccco3)c(=O)c2c1C`, the activation is -1.42%.

As for `CCCCN1CCN(C(=O)c2ccc3c(c2)NC(=O)C(C)(C)O3)CC1`, the activation was -1.34%.

As to `Cc1cc(N)n2nc(-c3ccc(C(C)(C)C)cc3)cc2n1`, the activation is 2.97% (active).

Turning to `C/C(=N/NC(=O)c1ccc(Br)o1)c1ccc(C)o1`, the activation is 1.57% (active).

Regarding `CNC(=O)COc1ccc(S(=O)(=O)Nc2ccccc2)cc1`, the activation is -0.41%.

In the case of `O=C(Nc1cc(Cl)cc(Cl)c1)OCCN1CCCC12CCC(c1ccccc1)CC2` (configuration not stated), the activation was -1.99%.

Take `CC(C)CNc1cccc2c1S(=O)(=O)N(Cc1cn(Cc3ccccc3C(F)(F)F)nn1)Cc1ccccc1O2`: the activation was -0.93%.

In the case of `O=C(c1cc(COc2ccc(F)cc2F)on1)N1CCOCC1`, the activation is 0.37%.

With `C[C@H]1[C@H](NC(=O)c2cccc(N(C)C)c2)CC[C@@]23CCCN2C(=O)CCC[C@@H]13`, the activation is -1.05%.

As for `COC(=O)C(NC(C)=O)(Nc1nc2c(s1)CCCC2)C(F)(F)F` (configuration not stated), the activation is -0.86%.

Take `CC(C)(COC(=O)Nc1ccccc1)COC(=O)Nc1ccccc1`: the activation was -0.77%.

In the case of `CCOC(=O)c1c(NC(=S)SC)sc(C(=O)N2CCc3ccccc3C2)c1C`, the activation is -0.64%.

For `N#Cc1c(C(F)(F)F)cc(-c2ccc(Cl)cc2)nc1SCC(=O)O`, the activation was 1.77% (active).

For the molecule `C=C(C)C#CC(Cc1ccccc1)NCC1CC1` (configuration not stated), the activation was -1.12%.

Take `CC(NC(=O)c1ccccc1C(=O)O)c1ccc(-n2ccnc2)cc1` (configuration not stated): the activation was 0.93% (active).

As for `O=C(OC12CCCN(C1)/C(=C/c1ccccc1)C2)c1ccco1` (configuration not stated), the activation is -0.69%.

Consider `COC(=O)[C@H](C(C)C)N(CCCc1cn(Cc2ccccc2)nn1)S(=O)(=O)c1ccc(F)cc1Br`, for which the activation was -2.17%.

Turning to `O=S1(=O)c2c(cccc2N2CCSCC2)Oc2ccccc2CN1Cc1cn(Cc2ccc(F)cc2)nn1`, the activation was -1.43%.

As to `Cc1cccc(NC(=O)C[C@H]2CC[C@H]3[C@@H](COc4ccc(NC(=O)Nc5ccccc5)cc4C(=O)N3C)O2)c1`, the activation is -1.84%.

On to `O=C(CNC1CCCCC1)NCC1(c2ccccc2)CCCC1`, for which the activation is -1.46%.

Turning to `COc1ccc(N2CCN(CCNS(=O)(=O)c3ccc(C(C)(C)C)cc3)CC2)cc1`, the activation is -0.72%.

As to `COC(=O)C1CN(CC(C)C)CCS(=O)(=O)N1Cc1ccc(C)cc1` (configuration not stated), the activation was -0.69%.

On to `CCS(=O)(=O)N1Cc2ccccc2CC1C(=O)Nc1nc2ccc(F)cc2s1` (configuration not stated), for which the activation is 0.55%.

In the case of `Cc1cc(OCc2cc(C(=O)NCc3cc(C(C)C)no3)no2)cc(C)c1Cl`, the activation is 1.55% (active).

As to `COc1ccccc1C(=O)N/C(=C/c1ccc2c(c1)OCO2)C(=O)Nc1cccc(C(=O)O)c1`, the activation was -0.63%.

Take `O=C(O)C1CCN(c2ccc([N+](=O)[O-])cc2[N+](=O)[O-])CC1`: the activation was 1.84% (active).

With `COC(=O)C[C@@H]1C=C[C@@H](NS(=O)(=O)c2cccc(OC)c2)[C@@H](CO)O1`, the activation was -0.52%.

As for `Cn1c(=O)[nH]c(=O)c2c1nc(CN1CCN(c3ccccc3F)CC1)n2CCc1ccccc1`, the activation is -1.22%.

Regarding `CCN(CC)S(=O)(=O)c1ccc(NC(=O)c2cnc(C)cn2)cc1`, the activation is 1.35% (active).

As to `COc1ccc(CSc2nnc(SCC(=O)Nc3ccccc3C(F)(F)F)s2)cc1`, the activation is -1.22%.

`Fc1ccc2cnc(-c3ccccc3)cc2c1`: the activation was 0.89%.

For the molecule `COC(=O)[C@@]12CCCCC3=C1N(CCC3)C(=O)[C@H]2CC(=O)NCc1cccc2ccccc12`, the activation was -0.9%.

Take `CC(C)C(=O)Nc1ccc2c(c1)oc1ccccc12`: the activation is 1.28% (active).

`CC(C)(C)C1CCC(=NNC(=O)c2ccc(Br)o2)CC1` (configuration not stated): the activation is -0.04%.

In the case of `C=CCN1C(C(=O)OC)CN(Cc2cn(Cc3ccccc3)nn2)CCS1(=O)=O` (configuration not stated), the activation was -1.67%.

In the case of `COc1ccc2c(C(=O)c3ccc(C)cc3)n(CCC(N)=O)[n+]([O-])c2c1`, the activation was 0.92% (active).

For the molecule `Cc1csc(NC(=O)Nc2ccccc2[N+](=O)[O-])n1`, the activation was 2.54% (active).

For `COc1ccc(Cc2nc3ccc(C(=O)NCC4CCOCC4)cc3o2)cc1OC`, the activation was -0.41%.

(Values after PubChem BioAssay AID652126 (The Scripps Research Institute Molecular Screening Center, 2013).)
